# ± gives the standard deviation of the averaged measurements.
# Columns and labels:
# Assay in all cases: promoter activity interaction Z-score (Lux/OD deviation from empty-vector control); higher = stronger promoter induction by the compound
# [1] = system: E. coli BW25113 acrABp lux reporter
# How it was run: (§1)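 OD600 and luminescence of E. coli BW25113 reporter cultures (40 µl LB Lennox, 384-well plates, 37°C) were measured every 30 min for 12 h. Integration ran over 0–8 h for wild type or 1–9 h for deletion strains, and wells with growth below 10% of the median were dropped. The score is the Z-transformed residual of growth-normalised luminescence fitted against a control.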
# [2] = system: E. coli BW25113 micFp lux reporter
# How it was run: as §1
# [3] = system: E. coli BW25113 ompFp lux reporter
# How it was run: as §1
# [4] = system: E. coli BW25113 robp lux reporter
# How it was run: as §1
# [5] = system: E. coli BW25113 soxSp lux reporter
# How it was run: as §1
# [6] = system: E. coli BW25113 tolCp lux reporter
# How it was run: as §1
# [7] = 1.3 µg/ml, genetic background: wild type
# [8] = 1.3 µg/ml, genetic background: ΔmarA
# [9] = 1.3 µg/ml, genetic background: Δrob
# [10] = 1.3 µg/ml, genetic background: ΔsoxS
# [11] = 2.5 µg/ml, genetic background: wild type
# [12] = 2.5 µg/ml, genetic background: ΔmarA
# [13] = 2.5 µg/ml, genetic background: Δrob
# [14] = 2.5 µg/ml, genetic background: ΔsoxS
# [15] = 5 µg/ml, genetic background: wild type
# [16] = 5 µg/ml, genetic background: ΔmarA
# [17] = 5 µg/ml, genetic background: Δrob
# [18] = 5 µg/ml, genetic background: ΔsoxS
# [19] = 10 µg/ml, genetic background: wild type
# [20] = 10 µg/ml, genetic background: ΔmarA
# [21] = 10 µg/ml, genetic background: Δrob
# [22] = 10 µg/ml, genetic background: ΔsoxS
compound,measurement,setting,value
C/C=C/C/C=C/CCC(=O)[C@H]1O[C@H]1C(N)=O [Cerulenin],promoter activity interaction Z-score,[1]; [7],-0.125 ± 0.083
same,promoter activity interaction Z-score,[1]; [8],0.156 ± 2.5
same,promoter activity interaction Z-score,[1]; [9],-0.449 ± 0.14
same,promoter activity interaction Z-score,[1]; [10],-0.289 ± 0.15
same,promoter activity interaction Z-score,[1]; [11],-0.467 ± 0.3
same,promoter activity interaction Z-score,[1]; [12],-0.0359 ± 0.66
same,promoter activity interaction Z-score,[1]; [13],-0.976 ± 0.19
same,promoter activity interaction Z-score,[1]; [14],-0.932 ± 0.045
same,promoter activity interaction Z-score,[1]; [15],-0.444 ± 0.41
same,promoter activity interaction Z-score,[1]; [16],-0.831 ± 1.3
same,promoter activity interaction Z-score,[1]; [17],-0.767 ± 0.071
same,promoter activity interaction Z-score,[1]; [18],-1.14 ± 0.31
same,promoter activity interaction Z-score,[1]; [19],-0.873 ± 0.42
same,promoter activity interaction Z-score,[1]; [20],-0.628 ± 0.16
same,promoter activity interaction Z-score,[1]; [21],-1.08 ± 0.23
same,promoter activity interaction Z-score,[1]; [22],-1.52 ± 0.22
same,promoter activity interaction Z-score,[2]; [7],-0.474 ± 0.33
same,promoter activity interaction Z-score,[2]; [8],-0.0522 ± 0.1
same,promoter activity interaction Z-score,[2]; [9],-0.112 ± 0.0041
same,promoter activity interaction Z-score,[2]; [10],-0.269 ± 0.047
same,promoter activity interaction Z-score,[2]; [11],-0.545 ± 0.087
same,promoter activity interaction Z-score,[2]; [12],0.0153 ± 0.15
same,promoter activity interaction Z-score,[2]; [13],-0.217 ± 0.13
same,promoter activity interaction Z-score,[2]; [14],-0.157 ± 0.23
same,promoter activity interaction Z-score,[2]; [15],-0.73 ± 0.2
same,promoter activity interaction Z-score,[2]; [16],-0.0985 ± 0.11
same,promoter activity interaction Z-score,[2]; [17],-0.316 ± 0.094
same,promoter activity interaction Z-score,[2]; [18],-0.417 ± 0.0084
same,promoter activity interaction Z-score,[2]; [19],-0.803 ± 0.19
same,promoter activity interaction Z-score,[2]; [20],-0.112 ± 0.028
same,promoter activity interaction Z-score,[2]; [21],-0.428 ± 0.056
same,promoter activity interaction Z-score,[2]; [22],-0.177 ± 0.14
same,promoter activity interaction Z-score,[3]; [7],0.448 ± 0.98
same,promoter activity interaction Z-score,[3]; [8],-0.174 ± 0.032
same,promoter activity interaction Z-score,[3]; [9],0.809 ± 0.68
same,promoter activity interaction Z-score,[3]; [10],0.456 ± 0.65
same,promoter activity interaction Z-score,[3]; [11],0.281 ± 0.58
same,promoter activity interaction Z-score,[3]; [12],0.575 ± 1.4
same,promoter activity interaction Z-score,[3]; [13],0.286 ± 1.6
same,promoter activity interaction Z-score,[3]; [14],0.108 ± 0.82
same,promoter activity interaction Z-score,[3]; [15],0.0997 ± 0.61
same,promoter activity interaction Z-score,[3]; [16],-0.516 ± 0.26
same,promoter activity interaction Z-score,[3]; [17],-0.143 ± 0.79
same,promoter activity interaction Z-score,[3]; [18],-0.26 ± 1
same,promoter activity interaction Z-score,[3]; [19],-0.484 ± 0.16
same,promoter activity interaction Z-score,[3]; [20],-0.179 ± 1.2
same,promoter activity interaction Z-score,[3]; [21],-0.74 ± 0.62
same,promoter activity interaction Z-score,[3]; [22],-0.034 ± 1
same,promoter activity interaction Z-score,[4]; [7],-0.713 ± 0.68
same,promoter activity interaction Z-score,[4]; [8],-0.524 ± 0.17
same,promoter activity interaction Z-score,[4]; [9],-0.0923 ± 0.31
same,promoter activity interaction Z-score,[4]; [10],-0.398 ± 0.41
same,promoter activity interaction Z-score,[4]; [11],-0.365 ± 0.25
same,promoter activity interaction Z-score,[4]; [12],1.47 ± 0.041
same,promoter activity interaction Z-score,[4]; [13],-0.839 ± 0.52
same,promoter activity interaction Z-score,[4]; [14],-0.254 ± 0.55
same,promoter activity interaction Z-score,[4]; [15],-0.743 ± 0.19
same,promoter activity interaction Z-score,[4]; [16],-0.973 ± 0.24
same,promoter activity interaction Z-score,[4]; [17],-0.585 ± 0.0081
same,promoter activity interaction Z-score,[4]; [18],-1.25 ± 0.42
same,promoter activity interaction Z-score,[4]; [19],-0.802 ± 0.13
same,promoter activity interaction Z-score,[4]; [20],-0.285 ± 0.72
same,promoter activity interaction Z-score,[4]; [21],-0.242 ± 0.94
same,promoter activity interaction Z-score,[4]; [22],-1.2 ± 0.47
same,promoter activity interaction Z-score,[5]; [7],0.113 ± 0.13
same,promoter activity interaction Z-score,[5]; [8],0.192 ± 0.091
same,promoter activity interaction Z-score,[5]; [9],0.247 ± 0.027
same,promoter activity interaction Z-score,[5]; [10],0.367 ± 0.43
same,promoter activity interaction Z-score,[5]; [11],0.186 ± 0.013
same,promoter activity interaction Z-score,[5]; [12],0.183 ± 0.076
same,promoter activity interaction Z-score,[5]; [13],0.113 ± 0.03
same,promoter activity interaction Z-score,[5]; [14],0.157 ± 0.38
same,promoter activity interaction Z-score,[5]; [15],0.112 ± 0.028
same,promoter activity interaction Z-score,[5]; [16],0.138 ± 0.17
same,promoter activity interaction Z-score,[5]; [17],0.18 ± 0.047
same,promoter activity interaction Z-score,[5]; [18],0.17 ± 0.56
same,promoter activity interaction Z-score,[5]; [19],-0.107 ± 0.23
same,promoter activity interaction Z-score,[5]; [20],-0.0897 ± 0.034
same,promoter activity interaction Z-score,[5]; [21],-0.133 ± 0.19
same,promoter activity interaction Z-score,[5]; [22],0.572 ± 1.2
same,promoter activity interaction Z-score,[6]; [7],-1.14 ± 0.49
same,promoter activity interaction Z-score,[6]; [8],-0.979 ± 0.76
same,promoter activity interaction Z-score,[6]; [9],-0.746 ± 0.32
same,promoter activity interaction Z-score,[6]; [10],-0.768 ± 0.23
same,promoter activity interaction Z-score,[6]; [11],-0.464 ± 0.17
same,promoter activity interaction Z-score,[6]; [12],-0.204 ± 1.3
same,promoter activity interaction Z-score,[6]; [13],-1.38 ± 0.2
same,promoter activity interaction Z-score,[6]; [14],-0.639 ± 0.61
same,promoter activity interaction Z-score,[6]; [15],-0.559 ± 0.033
same,promoter activity interaction Z-score,[6]; [16],-0.9 ± 0.62
same,promoter activity interaction Z-score,[6]; [17],-1.25 ± 0.71
same,promoter activity interaction Z-score,[6]; [18],-1.5 ± 0.1
same,promoter activity interaction Z-score,[6]; [19],-0.737 ± 0.051
same,promoter activity interaction Z-score,[6]; [20],-1.7 ± 0.36
same,promoter activity interaction Z-score,[6]; [21],-0.996 ± 0.2
same,promoter activity interaction Z-score,[6]; [22],-0.404 ± 0.65

# — the supplement of paper PMC12282887
